Assay [1] concerns the target Serine/threonine-protein kinase 26 (Homo sapiens) (UniProt Q9P289). Conditions: at 1 µM.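 Also: mean inhibition of MST4 kinase activity, reported from the GSK PKIS inhibitor-set screening panel.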
Assay [2] has as its target Serine/threonine-protein kinase PAK 1 (Homo sapiens) (UniProt Q13153). Conditions: at 0.1 µM.
For assay [3] the target is unchanged. Conditions: at 1 µM.
Assay [4] deals with Serine/threonine-protein kinase PAK 2 (Homo sapiens) (UniProt Q13177). The conditions noted are these: at 0.1 µM.
Serine/threonine-protein kinase PAK 2 (Homo sapiens), sequence (Q13177 whole entry): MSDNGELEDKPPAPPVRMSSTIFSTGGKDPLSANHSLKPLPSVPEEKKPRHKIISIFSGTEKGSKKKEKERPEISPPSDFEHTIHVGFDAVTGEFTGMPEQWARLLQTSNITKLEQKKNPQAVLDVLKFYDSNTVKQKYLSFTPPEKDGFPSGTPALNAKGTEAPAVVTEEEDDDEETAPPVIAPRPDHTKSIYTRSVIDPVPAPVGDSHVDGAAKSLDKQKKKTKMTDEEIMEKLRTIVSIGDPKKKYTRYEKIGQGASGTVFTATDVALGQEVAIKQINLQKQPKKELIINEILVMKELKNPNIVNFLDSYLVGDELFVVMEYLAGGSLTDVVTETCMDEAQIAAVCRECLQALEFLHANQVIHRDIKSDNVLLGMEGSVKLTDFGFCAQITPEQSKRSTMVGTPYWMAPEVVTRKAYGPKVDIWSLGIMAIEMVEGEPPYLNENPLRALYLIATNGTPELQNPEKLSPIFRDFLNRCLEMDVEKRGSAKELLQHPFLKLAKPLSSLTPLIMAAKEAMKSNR
Assay [5] has the same target. The conditions noted are these: at 1 µM.
The target of assay [6] is Serine/threonine-protein kinase PAK 3 (Homo sapiens) (UniProt O75914). The conditions noted are these: at 0.1 µM.
Serine/threonine-protein kinase PAK 3 (Homo sapiens), sequence (O75914 whole entry, looked up): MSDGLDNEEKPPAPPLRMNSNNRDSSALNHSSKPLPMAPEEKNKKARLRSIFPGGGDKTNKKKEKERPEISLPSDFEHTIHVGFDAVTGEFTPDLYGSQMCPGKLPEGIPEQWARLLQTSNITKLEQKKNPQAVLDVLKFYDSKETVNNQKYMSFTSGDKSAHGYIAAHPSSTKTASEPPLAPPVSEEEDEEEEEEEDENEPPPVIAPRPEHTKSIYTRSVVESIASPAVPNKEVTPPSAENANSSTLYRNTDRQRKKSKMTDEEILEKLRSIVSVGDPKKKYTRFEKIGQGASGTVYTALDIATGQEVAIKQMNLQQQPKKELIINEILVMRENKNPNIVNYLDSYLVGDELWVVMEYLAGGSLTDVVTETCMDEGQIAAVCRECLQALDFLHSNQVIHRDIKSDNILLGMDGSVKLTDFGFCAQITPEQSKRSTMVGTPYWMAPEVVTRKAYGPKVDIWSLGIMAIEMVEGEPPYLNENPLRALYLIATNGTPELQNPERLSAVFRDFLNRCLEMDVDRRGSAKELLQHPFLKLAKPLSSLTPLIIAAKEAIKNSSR
The target is the same in assay [7]. The conditions noted are these: at 1 µM.
For assay [8], the target named is Serine/threonine-protein kinase PAK 5 (Homo sapiens) (UniProt Q9P286). Conditions: at 0.1 µM.
Serine/threonine-protein kinase PAK 5 (Homo sapiens), sequence (Q9P286 whole entry, looked up): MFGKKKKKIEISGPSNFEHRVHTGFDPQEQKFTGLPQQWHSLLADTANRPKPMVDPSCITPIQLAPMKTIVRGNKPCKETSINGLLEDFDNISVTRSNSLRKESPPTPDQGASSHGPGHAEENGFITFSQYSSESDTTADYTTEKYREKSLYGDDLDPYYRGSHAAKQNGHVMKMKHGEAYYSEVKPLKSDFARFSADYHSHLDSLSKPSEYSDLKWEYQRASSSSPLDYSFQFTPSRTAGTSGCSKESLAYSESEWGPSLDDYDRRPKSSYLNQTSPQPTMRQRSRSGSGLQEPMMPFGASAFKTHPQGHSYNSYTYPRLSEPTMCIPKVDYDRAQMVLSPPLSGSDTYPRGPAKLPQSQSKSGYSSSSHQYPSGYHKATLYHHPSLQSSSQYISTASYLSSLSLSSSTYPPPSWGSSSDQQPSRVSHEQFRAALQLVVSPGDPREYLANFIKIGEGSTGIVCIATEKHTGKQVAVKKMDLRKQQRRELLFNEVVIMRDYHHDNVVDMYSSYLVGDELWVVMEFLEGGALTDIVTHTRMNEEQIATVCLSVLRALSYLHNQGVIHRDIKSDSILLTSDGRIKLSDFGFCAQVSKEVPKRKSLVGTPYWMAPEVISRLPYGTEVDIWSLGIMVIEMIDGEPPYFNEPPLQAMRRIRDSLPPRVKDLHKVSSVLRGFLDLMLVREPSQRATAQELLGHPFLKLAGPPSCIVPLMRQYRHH
Assay [9] has the same target. The conditions noted are these: at 1 µM.
The target in assay [10] is Serine/threonine-protein kinase PAK 6 (Homo sapiens) (UniProt Q9NQU5). Conditions: at 0.1 µM.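 Also: mean PAK6 inhibition reported from the GSK PKIS screen.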
Serine/threonine-protein kinase PAK 6 (Homo sapiens), sequence (Q9NQU5 whole entry, looked up): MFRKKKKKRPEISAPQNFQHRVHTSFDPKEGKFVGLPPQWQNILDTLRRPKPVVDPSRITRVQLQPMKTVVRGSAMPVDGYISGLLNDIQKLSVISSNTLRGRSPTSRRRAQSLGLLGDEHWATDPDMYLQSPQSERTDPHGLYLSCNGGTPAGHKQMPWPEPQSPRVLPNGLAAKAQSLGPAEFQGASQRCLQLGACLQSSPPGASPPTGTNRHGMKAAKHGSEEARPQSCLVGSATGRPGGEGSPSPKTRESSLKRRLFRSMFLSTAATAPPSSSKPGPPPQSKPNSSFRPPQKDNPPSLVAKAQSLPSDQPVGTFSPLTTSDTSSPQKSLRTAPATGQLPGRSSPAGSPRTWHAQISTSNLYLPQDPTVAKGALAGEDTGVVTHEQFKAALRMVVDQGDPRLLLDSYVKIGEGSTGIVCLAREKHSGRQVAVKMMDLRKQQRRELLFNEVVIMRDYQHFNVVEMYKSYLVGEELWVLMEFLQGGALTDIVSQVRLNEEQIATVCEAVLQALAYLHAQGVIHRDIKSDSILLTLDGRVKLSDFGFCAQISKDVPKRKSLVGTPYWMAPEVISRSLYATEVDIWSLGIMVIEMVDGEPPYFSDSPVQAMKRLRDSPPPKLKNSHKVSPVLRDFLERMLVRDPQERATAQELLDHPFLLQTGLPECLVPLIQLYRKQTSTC

Where “and” joins values, the source holds several entries; their conditions need not be identical. Equal entries are not always repeated.

Serine/threonine-protein kinase PAK 1 (Homo sapiens), sequence (Q13153 whole entry): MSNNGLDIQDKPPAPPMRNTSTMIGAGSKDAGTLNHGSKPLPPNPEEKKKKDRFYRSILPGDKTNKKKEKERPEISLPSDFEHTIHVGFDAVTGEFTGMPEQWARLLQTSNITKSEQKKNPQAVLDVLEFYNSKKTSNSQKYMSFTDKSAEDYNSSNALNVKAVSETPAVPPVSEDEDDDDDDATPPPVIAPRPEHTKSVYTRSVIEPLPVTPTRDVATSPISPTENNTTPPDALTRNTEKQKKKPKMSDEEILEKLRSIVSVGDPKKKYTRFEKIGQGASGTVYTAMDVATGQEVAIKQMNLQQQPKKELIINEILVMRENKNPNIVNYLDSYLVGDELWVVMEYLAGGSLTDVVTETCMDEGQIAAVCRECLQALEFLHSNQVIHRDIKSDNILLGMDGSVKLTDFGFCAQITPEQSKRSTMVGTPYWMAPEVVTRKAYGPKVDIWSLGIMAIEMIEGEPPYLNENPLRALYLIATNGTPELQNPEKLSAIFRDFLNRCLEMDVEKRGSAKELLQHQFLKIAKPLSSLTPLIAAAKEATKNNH
Serine/threonine-protein kinase 26 (Homo sapiens), sequence (Q9P289 2-416 limits assumed): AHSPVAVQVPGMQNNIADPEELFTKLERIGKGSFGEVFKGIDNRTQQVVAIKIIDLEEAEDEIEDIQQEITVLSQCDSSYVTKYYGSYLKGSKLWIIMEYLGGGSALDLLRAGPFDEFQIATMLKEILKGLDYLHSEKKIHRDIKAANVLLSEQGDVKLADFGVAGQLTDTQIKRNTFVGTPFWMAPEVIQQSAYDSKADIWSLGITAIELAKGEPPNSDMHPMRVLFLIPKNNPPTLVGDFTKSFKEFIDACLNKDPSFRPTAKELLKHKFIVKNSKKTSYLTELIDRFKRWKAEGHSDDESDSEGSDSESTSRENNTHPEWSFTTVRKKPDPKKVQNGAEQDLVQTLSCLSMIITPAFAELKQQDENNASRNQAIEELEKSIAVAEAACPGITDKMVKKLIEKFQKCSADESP

For the molecule `OCCCNc1nccc(-c2c(-c3ccc(F)cc3)nn3cc(C(F)(F)F)ccc23)n1`, the inhibition in [1] is -0.53%; in assay [2], 6.37%; in assay [3] it was 5.57%; in assay [4], 2.56%; in assay [5], 2.03%; in [6], 2.17%. Also, the inhibition is 3.68% in assay [7], -4.85% in assay [8], -5.58% in [9] and 8.72% in assay [10].
For the molecule `CN(C)CCNC(=O)Nc1ccc(N(C)c2ccnc(Nc3ccc(CS(C)(=O)=O)cc3)n2)cc1`, the inhibition in assay [1] was -2.49%; in [2], 4.61%; in assay [3], 9.49%; in assay [4], 1.79%; in assay [5] it was 2.9%; in [6], 3.73%. Further, the inhibition was 4.29% in assay [7], 1.15% in assay [8], 6.27% in assay [9] and -1.56% in assay [10].
As to `NS(=O)(=O)c1ccc(N/N=C2\C(=O)Nc3ccc(C(=O)NCc4ccncc4)cc32)cc1`, the inhibition is 6.51% in [1]; 4.25% in [2]; 4.68% in assay [3]; 2.01% in assay [4]; 2.49% in [5]; 4.5% in [6]. Further, the inhibition is 4.65% in assay [7], 9.16% in [8], 11.3% in [9] and -4.52% in [10].
Regarding `CS(=O)(=O)Nc1ccc(-c2ccc3c(NC(=O)C4CC4)n[nH]c3c2)cc1`, the inhibition in [1] was -2.98%; in assay [2], 3.5%; in [3] it was 5.34%; in assay [4], 1.62%; in assay [5] it was 1.36%; in assay [6], 3.41%. Also, the inhibition in assay [7] was 4.16%; in [8], -0.3%; in assay [9] it was 0.91%; in assay [10], 0.76%.
For the molecule `O=C(O[C@H]1CN[C@H](C#Cc2cc3ncnc(Nc4ccc5c(ccn5Cc5cc(F)ccc5F)c4)c3s2)C1)N1CCOCC1`, the inhibition in assay [1] amounted to 0.81%; in assay [2] it was 9.36%; in assay [3] it was 8.97%; in assay [4] it was 2.13%; in assay [5], 2.48%; in assay [6], 5.02%. For the same molecule, the inhibition is 5.53% in [7], -0.09% in [8], -5.06% in assay [9] and -1.93% in assay [10].
In the case of `COc1cc(Nc2ncc(-c3ccccc3)o2)cc(OC)c1`, the inhibition in assay [1] was -4.28%; in assay [2] it was 6.86%; in assay [3] it was 6.69%; in [4], 1.76%; in assay [5], 1.6%; in assay [6] it was 4.74%. Besides, the inhibition is 3.26% in assay [7], 2.83% in assay [8], 4.51% in assay [9] and 0.07% in assay [10].
For the molecule `Cn1c(-c2nonc2N)nc2cnccc21`, the inhibition in [1] is -1.1%; in assay [2], 5.69%; in assay [3], 9.42%; in assay [4], 1.04%; in [5], 0.39%; in assay [6], 3.23%. In addition, the inhibition in assay [7] is 2.69%; in [8], -1.86%; in assay [9], -0.53%; in [10], 3.95%.
Consider `N#Cc1cccc(Nc2ncc(-c3ccccc3)o2)c1`, for which the inhibition in [1] was -0.74%; in assay [2] it was -2.44%; in [3], -0.39%; in [4] it was 0.33%; in assay [5], -0.77%; in [6], 2.61%. Moreover, the inhibition in assay [7] is 2.5%; in assay [8] it was -5.2%; in assay [9], 1%; in assay [10], 3.79%.
In the case of `Nc1nccc(-c2c(-c3ccc(F)cc3)ncn2C2CCNCC2)n1`, the inhibition in assay [1] is 5.19% and 1.66%; in [2] it was -3.53% and -3.93%; in assay [3] it was -2.75% and -0.14%; in [4] it was -3.09% and 0.25%; in assay [5], -2.02% and 1.56%; in assay [6], -4.58% and -1.23%. The inhibition in [7] is -3.86% and -0.28%; in assay [8] it was -9.21% and 0.56%; in assay [9] it was -3.77% and 2.85%; in assay [10], -8.03% and 2.08%.
On to `COc1ccccc1-c1cc(/C=C2\C(=O)Nc3ncc(Br)cc32)cc(Br)c1O`, for which the inhibition in assay [1] came out at 13.5%; in assay [2] it was 6.7%; in assay [3], 6.23%; in assay [4] it was 1.92%; in assay [5], 2.48%; in assay [6], 4.55%. The inhibition in assay [7] is 5.35%; in [8], 0.29%; in assay [9], 0.44%; in [10], -1.24%.
Regarding `CNC(=O)c1cncc(/C=C/c2ccccc2C)c1`, the inhibition worked out at 2.47% in [1]; 4.67% in assay [2]; 7.54% in assay [3]; 2.06% in [4]; 2.02% in assay [5]; 4.95% in assay [6]. For the same molecule, the inhibition in assay [7] was 5.93%; in [8], 15.4%; in assay [9], 4.8%; in assay [10] it was -2.91%.
On to `CN1CCC(C(=O)Nc2n[nH]c3nc(-c4ccc(O)cc4)c(Br)cc23)CC1`, for which the inhibition was 21.2% and 19.8% in assay [1]; 7.92% and -0.37% in assay [2]; 5.42% and 3.31% in assay [3]; 0.62% and -0.51% in assay [4]; 1.42% and -0.53% in [5]; 4.2% and 1.97% in assay [6]. In addition, the inhibition was 5.02% and 1.71% in assay [7]; -5.26% in [8]; -8.73% and 0.52% in assay [9]; -2.46% and -9.85% in assay [10].
Regarding `CN1CCC(n2cnc(-c3ccc(F)cc3)c2-c2ccnc(NCCO)n2)CC1`, the inhibition in [1] was determined as 1.34%; in assay [2], 5.86%; in assay [3], 7.1%; in assay [4] it was 2.03%; in [5], 2.52%; in assay [6] it was 3.99%. Besides, the inhibition was determined as 3.76% in [7], 0.7% in assay [8], 1.35% in assay [9] and 3.38% in assay [10].
On to `COc1cccc(Nc2nccc(-c3cnn4ncccc34)n2)c1`, for which the inhibition in assay [1] came out at 3.21%; in [2], 2.05%; in assay [3] it was 2.16%; in assay [4] it was 1%; in [5] it was 2.62%; in assay [6], 1.1%. Moreover, the inhibition in [7] turned out to be 1.63%; in assay [8], 8.25%; in assay [9], 5.51%; in [10] it was 1.43%.
For the molecule `Fc1ccc(Nc2nccc(-c3c(-c4ccc(C(F)(F)F)cc4)nn4ncccc34)n2)cc1F`, the inhibition is -0.83% in [1]; 4.75% in [2]; 4.66% in [3]; 1.92% in [4]; 2.47% in assay [5]; 3.13% in [6]. Moreover, the inhibition was 3.25% in assay [7], -0.66% in assay [8], -1.33% in assay [9] and 0.92% in assay [10].

A word on the inhibition: it is the change of the read-out against control, counted positive when it falls.

The values are drawn from ChEMBL document CHEMBL1961873, “Compounds: GSK PKIS; Assays: Nanosyn kinase panel” (2012).
